# Compound activity (PubChem)
# Only a selection was taken, and hits are over-represented in it overall.
# IMPase Li cell: membrane-permeable IMPase blocker, potentiated with lithium. CHO-M1 cells, IP1 TR-FRET (IP-One), carbachol + lithium. 0.35% of 210,000 active. Potency, µM (top dose mostly 59.4 µM), actives largely listed as inhibitors. AID 1457;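 also: IP1 builds up when IMPase is blocked and the TR-FRET signal falls; nearly all actives have a fitted effect of over 50% in size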
#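 Steps: plate 2000 CHO-M1 cells per well and culture 16–30 h; add compound and lithium; incubate 30 min, 37C; add d2-IP1 tracer and Eu cryptate anti-IP1 antibody in lysis buffer; read after 10 min at room temperature.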
# ALOX12 inhib: blocks human 12-lipoxygenase activity | P18054 | purified 12-hLO, xylenol orange hydroperoxide absorbance | Potency, µM (doses to about 57.1 µM), most hits filed as inhibitors | 0.12% of 150,000 active | AID 1452; also: nearly all actives have a fitted effect of over 55% in size
#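 Purified human 12hLO (150 nM), preincubated 15 min with compound, then 40 uM arachidonic acid for 30 min, room temperature, Hepes pH 7.0 with 0.01% Triton X-100. Hydroperoxide detected by ferrous iron/xylenol orange; 573/405 nm absorbance ratio gives reaction progress.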
# ALOX15B inhib: blocks human 15-lipoxygenase 2 activity. Potency, µM (series often up to 57.1 µM), most hits filed as inhibitors. O15296. purified 15hLO-2, xylenol orange hydroperoxide absorbance. AID 881. 0.56% of 110,000 active; also: nearly all actives have a fitted effect of over 60% in size
# Target sequence (O15296 whole entry, looked up): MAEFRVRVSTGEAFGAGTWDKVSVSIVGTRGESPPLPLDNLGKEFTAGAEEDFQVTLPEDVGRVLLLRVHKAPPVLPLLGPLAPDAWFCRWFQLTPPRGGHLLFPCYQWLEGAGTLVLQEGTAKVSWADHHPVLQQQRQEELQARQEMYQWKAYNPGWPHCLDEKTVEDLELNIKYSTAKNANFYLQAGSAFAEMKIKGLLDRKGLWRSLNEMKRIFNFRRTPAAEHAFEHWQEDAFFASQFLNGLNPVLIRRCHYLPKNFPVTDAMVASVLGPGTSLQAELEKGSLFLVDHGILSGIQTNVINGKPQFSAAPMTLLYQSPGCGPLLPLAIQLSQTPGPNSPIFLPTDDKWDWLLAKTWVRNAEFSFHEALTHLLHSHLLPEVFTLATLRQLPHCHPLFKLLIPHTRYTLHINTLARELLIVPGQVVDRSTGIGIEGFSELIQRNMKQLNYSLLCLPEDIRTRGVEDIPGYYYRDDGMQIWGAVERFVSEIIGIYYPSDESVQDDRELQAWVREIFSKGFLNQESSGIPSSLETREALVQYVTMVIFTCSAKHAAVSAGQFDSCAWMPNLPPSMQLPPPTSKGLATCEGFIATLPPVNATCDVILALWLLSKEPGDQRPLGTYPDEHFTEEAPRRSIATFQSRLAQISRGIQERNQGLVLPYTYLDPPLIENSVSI
#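 Purified human 15hLO-2 (50 nM final) preincubated with compounds 15 min at room temperature in 25 mM Hepes pH 7.5, 0.01% Triton X-100, then 45 uM arachidonic acid added for 90 min; hydroperoxide detected via ferrous/xylenol orange, 573/405 nm absorbance ratio.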
# IMPase cell inh: IMPase inhibition in cells; P97697; CHO-M1 cells, IP1 accumulation, HTRF TR-FRET ratio; inhibition (IP1 accumulation), % at 46.1 µM; 120,000 tested, under 10 active; AID 901; active = well fitted curve in the direction sought with a large enough effect in the signal ratio, not every such curve was filed as active; inconclusive = small, poorly fitted or top-dose-only effect, or a change in a side signal; inactive = no such curve, though single readings can be large or run the other way; the % refers to the signal ratio;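 also: cells stimulated with carbachol in lithium chloride buffer; higher means more IMPase inhibition seen as more IP1 and lower FRET ratio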
#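 Measured: the HTRF emission ratio (665/620 nm) plus the 620 nm donor channel, each fitted to the Hill equation to give AC50. Cells were CHO-M1 given compounds up to 46 uM and a 30 min carbachol stimulation at 37C.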
# Hits are given with their value; i = inactive; ? = inconclusive; nt = not tested or not shown; [ ] = remark or other dose. Unless noted, calls follow the shape of the dose curve; as a rule, active = well fitted curve in the direction sought with a large enough effect; inconclusive = small, poorly fitted or top-dose-only effect, or another doubt; inactive = no such curve, though single readings can be large; an effect the other way counts as inactive or inconclusive.
SMILES,IMPase Li cell,ALOX12 inhib,ALOX15B inhib,IMPase cell inh
Cc1nnc(NC(=O)CSc2nc(C(C)C)nc3ccccc23)s1,7.9µM,i,i[11.4 µM],?
COc1ccc(/C(O)=C2\C(=O)C(=O)N(c3cc(C)on3)C2c2ccccc2OC)cc1 (centres undefined),6.31µM,i,i,i
COCCN1C(=O)C(=O)/C(=C(/O)c2ccc(C)cc2)C1c1ccccn1 (centres undefined),i,nt,nt,nt
CC(C)Sc1nc(SCC(=O)NCc2ccco2)c2c3c(sc2n1)COC(C)(C)C3,i,i,i,i
CNS(=O)(=O)c1ccccc1C(=N)c1ccccc1,i,i[11.4 µM],i[11.4 µM],nt
COc1cc2c(C)c3c4c(cc(OC)c(OC)c4c2cc1OC)CCN3C,i,i,i,i
COc1ccc(C2C(C(=O)c3ccco3)=C(O)C(=O)N2c2nnc(C)s2)cc1 (centres undefined),11µM,nt,nt,nt
COc1ccc(NC(=S)NCCc2ccc(Cl)cc2)c(OC)c1,i,?,25µM,?
Cc1cc(NC(=O)c2ccccc2)nc2c1c(=O)oc1ccccc12,i,nt,nt,nt
CC[n+]1c(/C=C2/C=C(C)CC(C)(C)C2)sc2ccc(OC)cc21,i,i,25µM,i
COC1C=CO[C@@]2(C)Oc3c(C)c(O)c4c(O)c(c(C=NN5CCN(C)CC5)c(O)c4c3C2=O)NC(=O)/C(C)=C\C=CC(C)C(O)[C@@H](C)C(O)C(C)[C@H](OC(C)=O)C1C (some centres undefined),i,i,20µM,nt
Cc1ccc(-c2cc(C(=O)N3CCN(c4ccc(F)cc4)CC3)c3ccccc3n2)o1,i,i,13µM,i
CCOC(=O)c1c(-c2ccc(C)o2)csc1NC(=S)NC(=O)N(C)C,i,?,25µM,i
O=c1oc2cc(O)ccc2c2ccccc12,13µM,i,i,?
COC(=O)Cn1c(=NC(=O)c2nc3ccccc3s2)sc2cc(S(N)(=O)=O)ccc21,i,i,nt,nt
CCCCCCCCCCCC1=C(O)C(=O)C=C(O)C1=O,i,8.9µM,32µM,i
O=C=Nc1ccc(Cl)c(Cl)c1,i,i,i,nt
CCOc1ccc(/C(O)=C2/C(=O)C(=O)N(CCOCCO)C2c2ccccn2)cc1 (centres undefined),8.9µM,i,i,?
O=C(CSc1ncnc2c1oc1ccccc12)NC1CCCCC1,11µM,i,i,i
CCOC(=O)c1sc2nc(NC(=O)COc3ccccc3)sc2c1C,13µM,i,i,i
CN(CCC(=O)O)S(=O)(=O)c1ccccc1,i,i[11.4 µM],i[11.4 µM],nt
COC(=O)C1=C(C(=O)OC)[C@@H]2N(C)c3ccccc3[C@@]23C[C@@H](C(=O)OC)N(S(=O)(=O)c2ccc(C#N)cc2)C3=N1,i,i[11.4 µM],nt,nt
COc1cc2oc(=O)c3c(c2cc1OCC(=O)c1c(C)n(C)c2ccccc12)CCCC3,10µM,i,nt,nt
COCC(=O)O,i,i,i,nt
N#CCCn1c(=O)c(-c2cccc(C#N)c2)nc2cnc(N3CCOCC3)nc21,i,nt,i,nt
SMILES,IMPase Li cell,ALOX12 inhib,ALOX15B inhib,IMPase cell inh
COC(=O)C1=C(C)Nc2ccc(C)cc2S1,i,i,6.3µM,i
COc1ccc(-c2ccc3c(N)c(C(=O)Nc4ccc(C)cc4C)sc3n2)cc1OC,nt,nt,nt,i
COc1ccccc1N1CCN(C(=O)CSc2ncccc2-c2nc3ccccc3[nH]2)CC1,i,i,i,i
Cc1ccc(-c2nc3sc(C(N)=O)c(N)c3c3c2CCCC3)cc1,11µM,i,nt,nt
CCN1/C(=C/c2ccc3cc(C)cc(C)c3[n+]2CC)Sc2cc(C)ccc21,11µM,nt,nt,nt
CCCCn1c(NC(=O)c2ccco2)c(S(=O)(=O)c2ccc(C)cc2)c2nc3ccccc3nc21,?,i,nt,nt
Cc1cccc(C)c1-n1c(C)cc(/C=N/NC(N)=S)c1C,i,?,20µM,i
CC(=O)N=c1sc2ccccc2n1C,i,i,i,i
O=C(OCn1ncc(Br)c(Br)c1=O)c1ccccc1Cl,?,i,i,?
COc1ccc(NC(=O)CSc2ccc3c4c(cccc24)C(=O)c2ccccc2-3)cc1,i,i,16µM,i
Cn1c2ccccc2c2c3c(c4c5ccccc5n(CCC#N)c4c21)CNC3=O,3.5µM,nt,nt,nt
Cc1nn(-c2ccc(Cl)cc2)c2sc(C(=O)c3c(N)n(C)c(=O)n(C)c3=O)cc12,13µM,i,?,i
Cc1ccc(NC(=O)CC2Sc3ccccc3NC2=O)c(Br)c1 (centres undefined),nt,nt,nt,i
CCOC(=O)c1cc(-c2cc3ccccc3o2)n[nH]1,i,i,i,i
Cc1ccc(-c2cc(-c3ccc4c(c3)OCO4)c(C#N)c(N)n2)o1,i,?,?,i
COc1cccc(CCc2ccccc2OCC[C@@H]2C[C@@H](O)CN2C)c1,i,i,i,nt
O=C(O)c1ccc2cc(-c3ccc(O)c(C45CC6CC(CC(C6)C4)C5)c3)ccc2c1,i,?,7.9µM,nt
CCOc1ccc(C(=O)Nc2cccc(NC(=O)c3ccc(C(C)(C)C)cc3)c2)cc1Br,nt,nt,nt,i
O=C1C(=O)N(Cc2ccc(Cl)c(Cl)c2)c2ccccc21,i,?,7.9µM,i
CCOC(=O)C1=C(c2ccccc2)NC(=S)NC1c1cc([N+](=O)[O-])ccc1OC (centres undefined),i,i,25µM,i
Cc1ccccc1C(=O)NN(C)c1nc2ccccc2nc1C(F)(F)F,5.6µM,i,nt,i
Cc1ccc(-c2cc(-c3ccc(C)o3)nc(N)c2C#N)cc1,i,16µM,?,i
Cc1nc(SCC(=O)c2cccs2)c2oc3ccccc3c2n1,i,i,i,i
Cc1nc(SCC(=O)Nc2ccc3c(c2)OCO3)c(C#N)c2c1CCCC2,i,i,i,i
Cc1ccc(N=Nc2c(O)c(S(=O)(=O)O)cc3cc(S(=O)(=O)O)ccc23)c(C)c1,i,i[11.4 µM],i[11.4 µM],nt
SMILES,IMPase Li cell,ALOX12 inhib,ALOX15B inhib,IMPase cell inh
Fc1ccc(NC(=S)NCCc2ccccc2)c(F)c1F,i,16µM,?,i
CC(=NC1CCCCC1)C1=C(O)c2ccccc2C1=O,i,i,16µM,i
CCCCCn1c(Sc2nc3ccccc3s2)nc2c1c(=O)[nH]c(=O)n2C,13µM,i,i,i
NC(N)=NCCC[C@H](NC(=O)[C@@H](N)Cc1ccc(O)cc1)C(=O)O,i,nt,nt,nt
c1ccc(C2=Nc3ccccc3SC2c2nc3ccccc3[nH]2)cc1 (centres undefined),i,?,25µM,i
COc1ccc(C(CC(=O)O)NC(=O)c2sc3ccccc3c2Cl)cc1 (centres undefined),5.6µM,i,nt,?
CCc1cc2cc3c(cc2nc1SCC(=O)Nc1nccs1)OCO3,13µM,i,nt,?
CN(C)S(=O)(=O)c1cccc(-n2sc3ccccc3c2=O)c1,i,nt,nt,nt
CCc1ccc(NC2CC(=O)N(CCc3ccc(OC)c(OC)c3)C2=O)cc1 (centres undefined),i,nt,nt,nt
CN(NC(=O)c1ccco1)c1nc2ccccc2nc1C(F)(F)F,i,nt,nt,nt
COc1ccccc1OCC(=O)N(Cc1cccs1)C1CCS(=O)(=O)C1 (centres undefined),nt,nt,nt,i
